# Activity calls are given as the source filed them. Rule for the calls: active = hit-call score of the fitted dose curve at least 0.9, where 1 is the maximum; inactive = score below 0.9.
# Experiments:
# Conditions in all cases: mRNA level, 48 h; actives raise or lower the signal
# [1] = read-out: succinate dehydrogenase complex iron sulfur subunit B (SDHB), SDHB (gene 6390); experiment: LTEA_HepaRG_SDHB: Life Technologies and Expression Analysis (LTEA) Assay for succinate dehydrogenase complex iron sulfur subunit B (SDHB) using HepaRG (AID 2283528)
# Outline: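 HepaRG, 48 h exposure, 8-pt half-log series from 100 uM in 0.5% DMSO, duplicates. Readout: SDHB mRNA by Fluidigm qRT-PCR vs housekeeping genes; bidirectional fit relative to DMSO.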
# [2] = read-out: Signal transducer and activator of transcription 3 (Homo sapiens) (UniProt P40763); experiment: LTEA_HepaRG_STAT3: Life Technologies and Expression Analysis (LTEA) Assay for Signal transducer and activator of transcription (STAT3) using HepaRG (AID 2283529)
# Outline: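 Differentiated human HepaRG cells in serum-free induction medium were exposed in duplicate for 48 h to eight half-log concentrations up to 100 uM in 0.5% DMSO. STAT3 mRNA was quantified by TaqMan qRT-PCR, normalized to ACTB, GAPDH and POLR2A, and fitted bidirectionally against DMSO.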
# [3] = read-out: solute carrier (SLCO1B1), SLCO1B1 (gene 10599); experiment: LTEA_HepaRG_SLCO1B1: Life Technologies and Expression Analysis (LTEA) Assay for solute carrier (SLCO1B1) using HepaRG (AID 2283530)
# Outline: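 SLCO1B1 transcript read by qRT-PCR (Fluidigm arrays), normalized to three housekeeping genes, after 48 h chemical exposure of HepaRG cells; bidirectional concentration-response fitting versus 0.5% DMSO baseline. Eight-point half-log series, maximum 100 uM.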
# [4] = read-out: sulfotransferase 2A1 (SULT2A1), SULT2A1 (gene 6822); experiment: LTEA_HepaRG_SULT2A1: Life Technologies and Expression Analysis (LTEA) Assay for sulfotransferase 2A1 (SULT2A1) using HepaRG (AID 2283531)
# Outline: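 HepaRG, 48 h chemical exposure, 8-pt half-log curve from 100 uM in 0.5% DMSO, duplicates. Readout: TaqMan qRT-PCR of SULT2A1 mRNA, housekeeping-normalized. Bidirectional fit vs DMSO baseline.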
# [5] = read-out: Transforming Growth Factor (TGFB1), TGFB1 (gene 7040); experiment: LTEA_HepaRG_TGFB1: Life Technologies and Expression Analysis (LTEA) Assay for Transforming Growth Factor (TGFB1) Transporter using HepaRG (AID 2283533)
# Outline: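 qRT-PCR readout of TGFB1 transcript in HepaRG lysates, normalized to three housekeeping genes; gain or loss of signal fitted relative to 0.5% DMSO vehicle. Exposure: 48 h, 8-point curve from 100 uM, duplicate wells.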
# [6] = read-out: TIMP1, TIMP1 (gene 7076); experiment: LTEA_HepaRG_TIMP1: Life Technologies and Expression Analysis (LTEA) Assay for TIMP1 using HepaRG (AID 2283534);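 for outcome: TaqMan qRT-PCR signal normalized to ACTB GAPDH and POLR2A housekeeping genes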
# Outline: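 HepaRG, 48 h exposure, 8-pt half-log series from 100 uM in 0.5% DMSO, duplicates; TIMP1 transcript by Fluidigm qRT-PCR, housekeeping-normalized; bidirectional curve fit vs DMSO baseline.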
# [7] = read-out: Tumor necrosis factor receptor 1 (TNFRSF1A), TNFRSF1A (gene 7132); experiment: LTEA_HepaRG_TNFRSF1A: Life Technologies and Expression Analysis (LTEA) Assay for Tumor necrosis factor receptor 1 (TNFRSF1A) using HepaRG (AID 2283535)
# Outline: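 HepaRG, 48 h plating then 48 h chemical exposure, serum-free induction media; 8-pt CRC from 100 uM, half-log, 0.5% DMSO vehicle, duplicates. Readout: TaqMan qRT-PCR (Fluidigm), housekeeping-gene normalized; bidirectional fit vs DMSO.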
# [8] = read-out: Thyroid Hormone Responsive (THRSP), THRSP (gene 7069); experiment: LTEA_HepaRG_THRSP: Life Technologies and Expression Analysis (LTEA) Assay for Thyroid Hormone Responsive (THRSP) using HepaRG (AID 2283536)
# Outline: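 Differentiated human HepaRG cells were exposed in duplicate for 48 h in serum-free induction medium to eight concentrations (top 100 uM, half-log steps, 0.5% DMSO). Expression was quantified by TaqMan qRT-PCR, normalized to ACTB, GAPDH and POLR2A, with bidirectional fitting against DMSO.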
# [9] = read-out: Cellular tumor antigen p53 (Homo sapiens) (UniProt P04637); experiment: LTEA_HepaRG_TP53: Life Technologies and Expression Analysis (LTEA) Assay for Tumor Protein P53 (TP53) using HepaRG (AID 2283537)
# Outline: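 HepaRG, 48 h exposure, top 100 uM, half-log 8-point, 0.5% DMSO vehicle, duplicates. Read: TP53 mRNA by TaqMan qRT-PCR, normalised to ACTB/GAPDH/POLR2A; bidirectional fit vs DMSO.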
# [10] = read-out: Transforming Growth Factor (TGFA), TGFA (gene 7039); experiment: LTEA_HepaRG_TGFA: Life Technologies and Expression Analysis (LTEA) Assay for Transforming Growth Factor (TGFA) using HepaRG (AID 2283532)
# Outline: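 Differentiated human HepaRG cells, plated 48 h then switched to serum-free induction medium, were exposed in duplicate for 48 h to 8-point half-log series from 100 uM in 0.5% DMSO. TGFA mRNA measured by qRT-PCR, normalized to ACTB/GAPDH/POLR2A, bidirectional fit versus DMSO.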
# Cellular tumor antigen p53 (Homo sapiens), sequence (P04637 whole entry, looked up): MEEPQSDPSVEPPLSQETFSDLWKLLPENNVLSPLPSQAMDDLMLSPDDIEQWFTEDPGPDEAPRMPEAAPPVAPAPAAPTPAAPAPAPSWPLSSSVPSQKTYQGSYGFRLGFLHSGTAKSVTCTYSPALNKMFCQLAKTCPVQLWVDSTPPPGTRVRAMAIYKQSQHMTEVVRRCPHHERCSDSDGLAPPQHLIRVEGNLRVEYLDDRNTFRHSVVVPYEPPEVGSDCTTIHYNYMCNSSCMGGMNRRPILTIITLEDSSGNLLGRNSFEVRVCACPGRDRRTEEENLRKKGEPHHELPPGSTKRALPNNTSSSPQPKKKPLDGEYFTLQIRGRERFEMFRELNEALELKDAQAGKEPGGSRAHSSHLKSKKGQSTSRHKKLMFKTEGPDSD
# Signal transducer and activator of transcription 3 (Homo sapiens), sequence (P40763 whole entry, looked up): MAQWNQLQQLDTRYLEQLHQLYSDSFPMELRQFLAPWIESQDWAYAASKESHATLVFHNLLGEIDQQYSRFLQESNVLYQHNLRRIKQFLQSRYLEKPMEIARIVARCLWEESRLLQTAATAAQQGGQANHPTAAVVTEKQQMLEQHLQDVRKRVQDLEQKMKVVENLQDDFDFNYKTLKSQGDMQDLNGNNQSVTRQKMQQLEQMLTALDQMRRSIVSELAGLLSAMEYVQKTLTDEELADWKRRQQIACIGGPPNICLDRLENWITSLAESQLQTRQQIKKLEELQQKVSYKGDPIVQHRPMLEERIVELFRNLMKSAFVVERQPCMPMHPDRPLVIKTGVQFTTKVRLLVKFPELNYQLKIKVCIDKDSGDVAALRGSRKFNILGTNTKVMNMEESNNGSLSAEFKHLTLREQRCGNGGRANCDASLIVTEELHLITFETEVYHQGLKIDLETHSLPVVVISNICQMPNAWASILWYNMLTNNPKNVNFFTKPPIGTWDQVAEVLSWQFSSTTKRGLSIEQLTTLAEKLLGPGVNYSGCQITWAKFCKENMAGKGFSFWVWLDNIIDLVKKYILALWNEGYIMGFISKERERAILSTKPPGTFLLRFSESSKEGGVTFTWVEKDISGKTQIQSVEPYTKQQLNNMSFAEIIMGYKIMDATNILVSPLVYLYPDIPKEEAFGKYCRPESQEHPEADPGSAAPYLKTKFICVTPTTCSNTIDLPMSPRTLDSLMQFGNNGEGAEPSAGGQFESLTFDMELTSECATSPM
smiles,measurement,setting,value
COCCOCCOC,AC50,[1],10.9 µM (active)
same,outcome,[2],inactive
same,outcome,[3],inactive
same,outcome,[4],inactive
same,outcome,[5],inactive
same,outcome,[6],inactive
same,outcome,[7],inactive
same,outcome,[8],inactive
same,AC50,[9],0.59 µM (active)
Cc1ccc(N(C)C)cc1,outcome,[1],inactive
same,outcome,[2],inactive
same,outcome,[3],inactive
same,outcome,[4],inactive
same,outcome,[10],inactive
same,outcome,[5],inactive
same,outcome,[6],inactive
same,outcome,[7],inactive
same,outcome,[8],inactive
same,outcome,[9],inactive
CC(=O)C(C)=CC1C(C)=CCCC1(C)C (stereo unspecified),outcome,[1],inactive
same,outcome,[2],inactive
same,outcome,[3],inactive
same,outcome,[4],inactive
same,outcome,[10],inactive
same,outcome,[5],inactive
same,outcome,[6],inactive
same,outcome,[7],inactive
same,outcome,[8],inactive
same,outcome,[9],inactive
CC(C)(C)c1cc(O)c(C(C)(C)C)cc1O,outcome,[1],inactive
same,outcome,[2],inactive
same,AC50,[3],79.1 µM (active)
same,AC50,[4],90.9 µM (active)
same,outcome,[10],inactive
same,outcome,[5],inactive
same,AC50,[6],50 µM (active)
same,AC50,[7],78.3 µM (active)
same,AC50,[8],78.9 µM (active)
same,AC50,[9],86.7 µM (active)
CC(=O)OC/C=C(\C)CCC=C(C)C,outcome,[1],inactive
same,outcome,[2],inactive
same,outcome,[3],inactive
same,outcome,[4],inactive
same,outcome,[10],inactive
same,outcome,[5],inactive
same,outcome,[6],inactive
same,outcome,[7],inactive
same,outcome,[8],inactive
same,outcome,[9],inactive
O=c1c(O)c(-c2ccc(O)c(O)c2)oc2cc(O)cc(O)c12,outcome,[1],inactive
same,outcome,[2],inactive
same,AC50,[3],86.8 µM (active)
same,outcome,[4],inactive
same,outcome,[10],inactive
same,outcome,[5],inactive
same,outcome,[6],inactive
same,outcome,[7],inactive
same,outcome,[8],inactive
same,outcome,[9],inactive
CC(C)c1ccc(C(=O)N=C(N)N)cc1S(C)(=O)=O,outcome,[1],inactive
same,outcome,[2],inactive
same,outcome,[3],inactive
same,outcome,[4],inactive
same,AC50,[10],0.555 µM (active)
same,AC50,[5],0.403 µM (active)
same,outcome,[6],inactive
same,AC50,[7],0.337 µM (active)
same,AC50,[8],37.2 µM (active)
same,AC50,[9],0.457 µM (active)
CCCCc1ccc2c(n1)[C@@H](c1ccc(OC)cc1C[C@H](C)C(=O)O)[C@H](C(=O)O)[C@H]2c1ccc2c(c1)OCO2,outcome,[1],inactive
same,outcome,[2],inactive
same,outcome,[3],inactive
same,outcome,[4],inactive
same,outcome,[10],inactive
same,outcome,[5],inactive
same,outcome,[6],inactive
same,outcome,[7],inactive
same,outcome,[8],inactive
same,outcome,[9],inactive
CCOC(=O)CCC(=O)OCC,outcome,[1],inactive
same,outcome,[2],inactive
same,outcome,[3],inactive
same,outcome,[4],inactive
same,outcome,[10],inactive
same,outcome,[5],inactive
same,outcome,[6],inactive
same,outcome,[7],inactive
same,outcome,[8],inactive
same,outcome,[9],inactive
CCCCCCCC=O,outcome,[1],inactive
same,outcome,[2],inactive
same,outcome,[3],inactive
same,outcome,[4],inactive
same,outcome,[10],inactive
same,outcome,[5],inactive
same,outcome,[6],inactive
same,outcome,[7],inactive
same,outcome,[8],inactive
same,outcome,[9],inactive
O=C(O)CCCCC(=O)O,outcome,[1],inactive
same,outcome,[2],inactive
same,outcome,[3],inactive
same,outcome,[4],inactive
same,outcome,[5],inactive
same,outcome,[6],inactive
same,outcome,[7],inactive
same,outcome,[8],inactive
same,outcome,[9],inactive
Cc1ccc(Cl)cc1,outcome,[1],inactive
same,outcome,[2],inactive
same,outcome,[3],inactive
same,outcome,[4],inactive
same,outcome,[10],inactive
same,outcome,[5],inactive
same,outcome,[6],inactive
same,outcome,[7],inactive
same,outcome,[9],inactive
NCCO,outcome,[1],inactive
same,outcome,[2],inactive
same,outcome,[3],inactive
same,outcome,[4],inactive
same,outcome,[10],inactive
same,outcome,[5],inactive
same,outcome,[6],inactive
same,outcome,[7],inactive
same,outcome,[8],inactive
same,outcome,[9],inactive
CN[C@H]1CC[C@@H](c2ccc(Cl)c(Cl)c2)c2ccc(S(N)(=O)=O)cc21,outcome,[1],inactive
same,AC50,[2],50 µM (active)
same,outcome,[3],inactive
same,AC50,[4],87.6 µM (active)
same,outcome,[10],inactive
same,outcome,[5],inactive
same,outcome,[6],inactive
same,outcome,[7],inactive
same,outcome,[8],inactive
same,AC50,[9],87.6 µM (active)
Nc1nc(N)c2nc(CNc3ccc(C(=O)N[C@@H](CCC(=O)O)C(=O)O)cc3)cnc2n1,outcome,[1],inactive
same,outcome,[2],inactive
same,outcome,[3],inactive
same,AC50,[4],0.0974 µM (active)
same,outcome,[10],inactive
same,outcome,[5],inactive
same,outcome,[6],inactive
same,outcome,[7],inactive
same,outcome,[8],inactive
same,outcome,[9],inactive
COc1cc(S(=O)(=O)O)c(C)cc1N=Nc1c(O)ccc2cc(S(=O)(=O)O)ccc12,outcome,[1],inactive
same,outcome,[2],inactive
same,outcome,[3],inactive
same,outcome,[4],inactive
same,outcome,[5],inactive
same,outcome,[6],inactive
same,outcome,[7],inactive
same,outcome,[8],inactive
same,outcome,[9],inactive
CC=Cc1ccc(O)c(OC)c1,outcome,[1],inactive
same,outcome,[2],inactive
same,outcome,[3],inactive
same,outcome,[4],inactive
same,outcome,[10],inactive
same,outcome,[5],inactive
same,outcome,[6],inactive
same,outcome,[7],inactive
same,outcome,[8],inactive
same,outcome,[9],inactive
FC(F)(F)C(F)(F)C(F)(F)C(F)(F)C(F)(F)C(F)(F)CCI,outcome,[1],inactive
same,outcome,[2],inactive
same,outcome,[3],inactive
same,outcome,[4],inactive
same,outcome,[10],inactive
same,outcome,[5],inactive
same,outcome,[6],inactive
same,outcome,[7],inactive
same,outcome,[8],inactive
same,outcome,[9],inactive
CCCCC(CC)COC(=O)CC(C(=O)OCC(CC)CCCC)S(=O)(=O)O (stereo unspecified),AC50,[1],86.7 µM (active)
same,outcome,[2],inactive
same,AC50,[3],85.5 µM (active)
same,AC50,[4],80.2 µM (active)
same,AC50,[10],50 µM (active)
same,AC50,[5],77.6 µM (active)
same,outcome,[6],inactive
same,AC50,[7],93.5 µM (active)
same,outcome,[8],inactive
same,AC50,[9],50 µM (active)
CCCCCC(=O)O,outcome,[1],inactive
same,outcome,[2],inactive
same,outcome,[3],inactive
same,outcome,[4],inactive
same,outcome,[10],inactive
same,outcome,[5],inactive
same,outcome,[6],inactive
same,outcome,[7],inactive
same,outcome,[8],inactive
same,outcome,[9],inactive

# — PubChem BioAssay (EPA / NIEHS)
